Measured values: PubChem BioAssay (NCATS)
Results filed as inconclusive are left out. Where a call stands in place of a potency, no number is given. A number with no mark means an inactive call. Activity calls are given as the source filed them. Calls come from the whole dose curve; as a rule, active = well fitted inhibition curve with a large enough effect; inconclusive = small, poorly fitted or top-dose-only effect; inactive = flat fitted curve, though single readings scatter.

Experiments:
[1] = qHTS profiling for inhibitors of Plasmodium falciparum proliferation (AID 504749); note: nearly all actives have a fitted effect of over 60% in size; conditions: P. falciparum in erythrocytes, SYBR Green DNA, 72 h
Method in brief: (§1)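 Fluorescence of SYBR Green-bound parasite DNA, read at 485/535 nm, served as the growth measure. Infected erythrocytes were cultured with compound 72 h; artemisinin (0.29 uM) and DMSO wells defined the normalization range.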

[2] = system: 3D7; assay: as above; conditions: P. falciparum in erythrocytes, SYBR Green DNA, 72 h; series mostly up to 28.7 µM
Method in brief: as §1

[3] = system: 7G8; assay: as above; conditions: P. falciparum in erythrocytes, SYBR Green DNA, 72 h; series mostly up to 28.7 µM
Method in brief: as §1

[4] = system: AA1029; assay: as above; conditions: P. falciparum in erythrocytes, SYBR Green DNA, 72 h; series mostly up to 28.7 µM
Method in brief: as §1

[5] = system: AS120; assay: as above; conditions: P. falciparum in erythrocytes, SYBR Green DNA, 72 h; series mostly up to 28.7 µM
Method in brief: as §1

[6] = at 28.7 µM (top of the series), parasite line A
[7] = at 28.7 µM (top of the series), parasite line B
[8] = at 12.8 µM (top of the series), parasite line A
[9] = at 12.8 µM (top of the series), parasite line B
Potency is the fitted concentration of half-maximal effect.

| SMILES | activity, negative = inhibition [1, 6] [%] | activity, negative = inhibition [1, 7] [%] | Potency [2] | Potency [3] | Potency [4] | Potency [5] | Potency ([1]; parasite line A) | Potency ([1]; parasite line B) | activity, negative = inhibition [1, 8] [%] | activity, negative = inhibition [1, 9] [%] |
| --- | --- | --- | --- | --- | --- | --- | --- | --- | --- | --- |
| O=C1OC(c2ccc(O)cc2)(c2ccc(O)cc2)c2ccccc21 | -7.68 | 10.2 | inactive | inactive | inactive | inactive | – | – | – | – |
| COc1cc2c(cc1OC)C(C(C(=O)N(CCc1ccc(OC)c(OC)c1OC)CCc1ccc(OC)c(OC)c1OC)c1ccccc1)=NCC2 (configuration not stated) | 14.8 | -1.99 | 4.47 µM (active) | 0.316 µM (active) | 2.51 µM (active) | inactive | – | – | – | – |
| CC(C)(C)CC(C)(C)c1ccc(O)c(Cc2ccc(Cl)cc2Cl)c1 | – | – | 2.24 µM (active) | 0.447 µM (active) | 0.891 µM (active) | 501 nM (active) | 2 µM (active) | 0.562 µM (active) | – | – |
| CCCCOc1ccc(C(=O)CCN2CCCCC2)cc1 | – | – | inactive | inactive | inactive | inactive | – | – | 2.86 | -20.7 |
| CN1C2CCC1CC(OC(=O)c1c[nH]c3ccccc13)C2 (configuration not stated) | 9.99 | 3.24 | inactive | 10 µM (active) | inactive | inactive | – | – | – | – |
| Cc1ncc(CSSCc2cnc(C)c(O)c2CO)c(CO)c1O | 0.466 | -3.16 | inactive | inactive | inactive | inactive | – | – | – | – |
| Cc1c(C)n(CCN(C)C)c2ccc(C(=O)OCCN(C)C)cc12 | -7.71 | -8.88 | inactive | 8.91 µM (active) | inactive | inactive | – | – | – | – |
| CCCCCC=CCC=CCCCCCCCC(=O)OCC | 1.14 | 2.81 | inactive | inactive | inactive | inactive | – | – | – | – |
| NCCCC[C@H](N[C@@H](CCc1ccccc1)C(=O)O)C(=O)N1CCC[C@H]1C(=O)O | – | – | inactive | inactive | inactive | inactive | – | – | 2.09 | 0.712 |
| CC(=O)OCC(=O)NCCCOc1cccc(CN2CCCCC2)c1 | 16.5 | 8.13 | inactive | inactive | inactive | inactive | – | – | – | – |
| COc1cc(C(=S)N2CCOCC2)cc(OC)c1OC | 7.95 | 9.84 | inactive | inactive | inactive | inactive | – | – | – | – |
| O=C(CCN1CCC(c2ccccc2)C1)c1ccc2c(c1)OCCO2 (configuration not stated) | 10.2 | 1.82 | inactive | inactive | inactive | inactive | – | – | – | – |
| C[N+]1(CCCCC[N+]2(C)CCCC2)CCCC1 | 2.83 | 3.44 | inactive | inactive | inactive | inactive | – | – | – | – |
| COC1=CC(=O)C[C@@H](C)[C@]12Oc1c(Cl)c(OC)cc(OC)c1C2=O | 4.87 | -1.47 | inactive | inactive | inactive | inactive | – | – | – | – |
| NCCC(O)(P(=O)(O)O)P(=O)(O)O | 4.48 | -11.5 | inactive | inactive | inactive | inactive | – | – | – | – |
| O=C(COc1ccc(Cl)cc1)N1CCN(Cc2ccc3c(c2)OCO3)CC1 | 11 | 10.8 | inactive | inactive | inactive | inactive | – | – | – | – |
| CCCn1c(=O)[nH]c(=O)c2[nH]cnc21 | -4.05 | 5.13 | inactive | inactive | inactive | inactive | – | – | – | – |
